Data reported in ChEMBL document CHEMBL1157539, “Thousands of chemical starting points for antimalarial lead identification” (Nature, 2010).

What follows are compounds tested on Plasmodium falciparum (assay: GSK_TCMDC: Inhibition of Plasmodium falciparum Dd2 in whole red blood cells, using parasite LDH activity as an index of growth. Test compounds present at 2uM).
Format: functional

Structure (SMILES)	Inhibition
COc1cc(NC(=O)c2nn(CCCN3CCC(N4CCCC4)CC3)cc2-c2ccc(Cl)c(Cl)c2)cc(OC)c1OC	100%
O=C(CCCCCNC(=O)c1ccc(O)c(-c2ccc(Cl)c(Cl)c2)c1)NC1CCCc2ccccc21 (configuration not stated)	13%
Cc1cc(N[C@@H](Cc2ccccc2)C(=O)NCc2cccc(F)c2)nc(NCCc2ccccc2)n1.O=C(O)C(F)(F)F	73%
CN(CCCCCNC(=O)/C=C/c1ccc(Cl)c(Cl)c1)CCCCc1c[nH]c2ccccc12	15%
O=C(/C=C/c1ccc(C(F)(F)F)cc1)NCCCCCN1CCCN(C(=O)Nc2cccc(Cl)c2)CC1	3%
CCCCCCCCOc1ccc(N2C(N)=NC(N)=NC2(C)C)cc1.Cl	0%
COc1cc2nc(N3CCN(C(=O)c4c(Cl)nsc4-c4ccccc4Cl)CC3)nc(N)c2cc1OC.O=C(O)C(F)(F)F	100%
O=C(Nc1ccc2c(c1)CCN2C1CCN(Cc2ccc(O)cc2)C1)c1ccco1 (configuration not stated)	63%
CCCN1CCN(CCCNc2c3ccccc3nc3ccccc23)CC1.Cl	0%
CN1CCN(Cc2ccc(-c3cc4c(Nc5ccc(OCc6cccc(F)c6)c(Cl)c5)ncnc4s3)[nH]2)CC1	99%
N#Cc1cc(C(=O)c2cc(Cl)ccc2O)cn(-c2cccc(C(F)(F)F)c2)c1=O	7%
CCN(CC)/C(=N/C(=N)NCc1cccc(Cl)c1)NCCCCCCN/C(=N\C(=N)NCc1cccc(Cl)c1)N(CC)CC	99%
Cl.Oc1ccc2ccccc2c1CNC1CCCCCC1	33%
COc1cccc(NC(=O)[C@H](C(C)C)n2c(=O)[nH]c3ccccc3c2=O)c1	100%
CC(=O)Nc1ccc(CN(Cc2ccc(F)cc2)Cc2cccc(Oc3ccccc3)c2)cc1	82%
O=C(O)C(F)(F)F.OCC1CCN(Cc2cccc(-c3ccc(-c4nc5cc(C(F)(F)F)ccc5[nH]4)cc3)c2)CC1	95%
Fc1cccc(Cl)c1-c1nc(NCCC(c2ccccc2)c2ccccc2)no1	87%
Cc1cccc2nc(-c3ccc(-c4cccc(C(=O)NCCc5cn(C)cn5)c4)s3)[nH]c12	17%
CN(C)CCNCc1cccc(-c2cccc(-c3nc4ccccc4[nH]3)c2)c1.O=C(O)C(F)(F)F	63%

Structure (SMILES)	Inhibition
Cc1cc(F)ccc1C1CCN(CCCCNC(=O)c2ccc(NC(=O)c3ccc(Cl)cc3)cc2)CC1	79%
COc1ccc2nccc([C@@H](O)CN3CCC(NCCNc4cccc(F)c4)CC3)c2c1.CS(=O)(=O)O	73%
NC1=NC(c2ccccc2)(c2ccccc2)C(=O)N1CCOc1ccccc1	57%
OC(CNc1ccnc(Nc2ccc(Cl)cc2)n1)c1ccc(C(F)(F)F)cc1 (configuration not stated)	94%
CN(C)CCCOc1ccccc1CN1CC[C@H](NC(=O)c2ccc(Cl)c(Cl)c2)C1.O=C(O)C(F)(F)F	54%
Cc1ccc(OC2CCN(CCCCC3(C)C(=O)Nc4ccccc43)CC2)cc1.Cl (configuration not stated)	2%
CCOc1ccc(C(C)NC(=O)c2cc(Cl)ccc2OC)cc1OCC (configuration not stated)	99%
COc1ccc(-c2cccc(NC(=O)c3cccc(C#N)c3)c2)cc1CN(C)CCO.O=C(O)C(F)(F)F	30%
CN(C)CCN(C)Cc1ccc(-c2ccc(NC(=O)c3cccc(C#N)c3)cc2)cc1.O=C(O)C(F)(F)F	49%
Cc1cc2ncc(C(N)=O)c(Nc3ccc(N4CCOCC4)cc3)c2cc1S(C)(=O)=O.Cl	96%
CN(c1ncc(-c2cccc(CNCc3ccccc3O)c2)cn1)C1CCCCC1	71%
COCCN1CCC(C(=O)NCC(C)(C)c2nc(-c3ccc(Br)c(O)c3)c(-c3ccncc3)[nH]2)CC1.Cl	6%
CSc1cccc(NC(=O)Nc2ccc(I)c(OCCN(C)C)c2)c1	19%
CCOC(=O)NC1=NC(=N)N(OCCCOc2cc(Cl)c(Cl)cc2Cl)C(C)(C)N1	94%
O=C(Nc1cccc(N2CCC(NCc3cnn(-c4cccc(F)c4)c3)CC2)c1)c1ccncc1	40%
O=C(C=Cc1ccc(Cl)c(Cl)c1)NCCCCCN1CCC(CCNC(=O)/C=C/c2ccccc2)CC1	1%
CC(=O)N(Cc1nc(-c2cc(C(F)(F)F)cc(C(F)(F)F)c2)cs1)c1c(C)cccc1C	99%
CC(C)CC1(C(=O)OC(C)(C)C)CC(C(=O)OC(C)(C)C)C(c2cccs2)N1C(=O)c1ccc(C(C)(C)C)cc1 (configuration not stated)	100%
